# From PubChem BioAssay (NCI)
# About 83,000 compounds went through this panel and 20% of them were active in at least one assay; those are over-represented in the sample as a whole.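 Cells were grown in 96-well plates and exposed to the test compound at a single concentration for 48 hours; results are reported as percent growth, with values below 10 considered active.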 A number with no mark means an inactive call. Calls of active or inactive are those of the source.
# System: MDA-MB-468 breast
# Assay: NCI-60 one-dose screen, 48 h (100 = growth as untreated, 0 = no growth, -100 = all killed)
# Conditions: 10 µM unless noted
row,Structure (SMILES),growth
1,COc1ccc2oc(=O)cc(-c3nc4ccc(N)cc4[nH]3)c2c1,83.9%
2,CCc1ccc(-c2ccc(COc3ccc(CC4SC(=O)NC4=O)cc3)cc2)cc1 (stereo not given),35.3%
3,CCCCCCCCCCCC(=O)NCCC[N+](C)(C)CC(=O)[O-],86.9%
4,CNc1ccc(Cl)cc1S(=O)(=O)c1ccccc1[N+](=O)[O-],72.7%
5,NCCNc1nc2ccccc2c2c(=O)c3cc(F)ccc3sc12,67.2%
6,O=C(CCc1ccc(O)cc1)N/N=C/c1cc(Br)ccc1O,56.8%
7,COc1cccc(O)c1O,86.7%
8,CCOC(=O)c1c2c(cn1Cc1ccccc1)-c1oncc1CC2,105%
9,CCN1CCN(C(=O)[C@@]2(C)CC[C@]3(C)CC[C@]4(C)C(=CC(=O)[C@@H]5[C@@]6(C)CC[C@H](OCCC#N)C(C)(C)[C@@H]6CC[C@]54C)[C@@H]3C2)CC1,90.9%
10,Cn1cc(-c2csc(-c3cn(CCCN4CCOCC4)c4ccccc34)n2)c2cccnc21,65.1%
11,CC1=NNC(=O)C1C (stereo not given),95.8%
12,CCOC(=O)C(O)C(O)(c1ccccc1)c1ccccc1 (stereo not given),115%
13,N=c1c2cc(-c3ccccc3)oc2ncn1/N=C/c1ccc(Br)cc1,68.3%
14,COc1cc2c(c(OC)c1OC)CCC(c1cccc(NC(=O)c3cccc(Br)c3)c1)O2 (stereo not given),75.2%
15,Cc1c(C(=O)NO)sc2ncnc(Nc3ccc(NC(=S)Nc4ccccc4)cc3)c12,104%
16,O=C(NC(=S)NNC(=S)NNc1ccccc1)c1ccccc1,83.7%
17,COc1ccc2c(c1)c(-c1nc(-c3c[nH]c4ccncc34)cs1)cn2C,-60.8% (active)
18,Nc1nc(Nc2ccccc2SSc2ccccc2Nc2nc(N)nc(-c3ccc(I)cc3)n2)nc(-c2ccc(I)cc2)n1,109%
19,CCN1C(=O)/C(=c2\sc3n(c2=O)NC2C(N=3)N(CC)C(=O)N2CC)c2ccccc21 (stereo not given),27%
20,COC(=O)[C@]12CC[C@@H](C(C)=O)[C@@H]1[C@H]1CC[C@@H]3[C@@]4(C)C/C(=C/c5cccnc5)C(=O)C(C)(C)[C@@H]4CC[C@@]3(C)[C@]1(C)CC2,55.7%

row,Structure (SMILES),growth
1,COc1ccc(-c2nnc(SCC(=O)Nc3ccc(C(=O)/C=C/c4ccc(Cl)cc4)cc3)o2)cc1OC,99.4%
2,O=C1Nc2ccccc2/C1=C/C(=O)c1ccc(N2CCCC2)cc1,5.3% (active)
3,CCN(CC)CCCCCCCNc1c2ccc(Cl)cc2nc2ccc(OC)cc12,-86.6% (active)
4,O=NN(CCCl)C(=O)NCc1ccc(-c2ccc(CNC(=O)N(CCCl)N=O)cc2)cc1,101%
5,CS(=O)(=O)c1ccc(-c2cc3c(oc2=O)-c2ccccc2OC3O)cc1 (stereo not given),91.6%
6,Cc1ccc(-c2nc(SCC(=O)c3ccc(C#N)cc3)[nH]c(=O)c2C#N)cc1,120%
7,CCCN1[C@@H]2CC[C@H]1/C(=C\c1ccc(OC)c(OC)c1)C(=O)/C2=C/c1ccc(OC)c(OC)c1,17.7%
8,CCCC(=O)NC(c1cccnc1)c1cc(Cl)c2cccnc2c1O (stereo not given),30.2%
9,CCOC(=O)C1=C(N)Oc2c(sc3c(C)cccc23)C1c1ccc(F)cc1 (stereo not given),6.58% (active)
10,CCCCCCN(CCCCCC)c1ccc(/C=C2/SC(=O)N(c3nc(N4CCCC4)nc(N4CCCC4)n3)C2=O)c(C)c1,59%
11,CCOc1cccc(/C=N/NC(=O)C(=O)Nc2cccc(C(F)(F)F)c2)c1O,1.46% (active)
12,CCN(CC)CCOc1ccc(/C(=C(\C)Cc2ccc(OC)cc2)c2ccc(OC(=O)NCc3ccccc3)cc2)cc1,43.3%
13,Cc1[nH]n(-c2cccc(Cl)c2)c(=O)c1/C=C1\C=Nc2ccc(Br)cc21,35.7%
14,Cc1nc(-n2[nH]c(=O)ccc2=O)sc1N=Nc1ccccc1,93.8%
15,COc1ccc2c(c1)OC(N)=C(C#N)C2c1ccc(F)cc1 (stereo not given),7.54% (active)
16,Nc1nc(N)c2c(ccc3c2ccn3Cc2cccc([N+](=O)[O-])c2)n1,-84.7% (active)
17,O=C(NCc1ccco1)C1CCN(S(=O)(=O)c2ccc(Cl)cc2)CC1,56.2%
18,Cc1nc2c(ccc3ccccc32)s1,109%
19,CN1CCN(c2nc(-c3cccnc3)nc3sc4c(c23)CCCCCC4)CC1,94.2%
20,CC(=O)OC[C@]12CC[C@@H](/C(C)=N/O)[C@@H]1[C@H]1CC[C@@H]3[C@@]4(C)CCCNC(C)(C)[C@@H]4CC[C@@]3(C)[C@]1(C)CC2,54.1%
